# Test results as given in PubChem BioAssay (NCATS).
# Records with an inconclusive call do not appear. Calls of active or inactive are those of the source. Calls come from the whole dose curve; as a rule, active = well fitted curve in the direction sought with a large enough effect; inconclusive = small, poorly fitted or top-dose-only effect, or another doubt; inactive = no such curve, though single readings can be large; an effect the other way counts as inactive or inconclusive.
# Assays:
# [1] = Confirmatory screen GU Rhodamine qHTS for Zika virus inhibitors qHTS (AID 1347157); note: nearly all actives have a fitted effect of over 70% in size; note: potency is the fitted concentration of half-maximal effect
# Procedure, shortened: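 Unlinked NS2B/NS3, 25 nM; Rhod110 peptide, 1.5 microM; compounds, up to 114 microM. Reaction run 15 min at RT in 10 mM Tris-HCl pH 8.0, 0.01% Tween 20; kinetic fluorescence change fitted with a 4-parameter Hill model.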
# [2] = ZIKV-mCherry secondary qHTS for Zika virus inhibitors (AID 1347158); note: potency is the fitted concentration of half-maximal effect
# Procedure, shortened: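 This orthogonal imaging screen measured ZIKV-mCherry infection of Vero cells exposed to compound, MOI 1, 48-72 h. Percent infection came from segmented nuclei scored mCherry-positive above 3 SD of negative controls.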
# [3] = test system: Zika virus NS2B-NS3 protease (unlinked complex); assay: Primary screen GU Rhodamine qHTS for Zika virus inhibitors: Unlinked NS2B-NS3 protease assay (AID 1347159); note: nearly all actives have a fitted effect of over 60% in size; note: potency is the fitted concentration of half-maximal effect
# Procedure, shortened: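 Percent inhibition came from the 15-min rise in Rhodamine110 fluorescence (1.5 microM substrate, ~15% conversion), normalized to no-inhibitor and no-enzyme wells and Hill-fitted. Unlinked protease, 25 nM, pH 8.0 Tris buffer; compounds up to 114 microM, 15-min preincubation.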
# [4] = test system: Zika virus NS2B-NS3 protease (linked construct); assay: Primary screen NINDS Rhodamine qHTS for Zika virus inhibitors (AID 1347160); note: nearly all actives have a fitted effect of over 55% in size; note: potency is the fitted concentration of half-maximal effect
# Procedure, shortened: (§1)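 Rhodamine110-peptide cleavage (1.5 µM substrate) by 25 nM linked NS2B-NS3 enzyme at pH 8.0 (Tris, Tween 20), after 15 min RT preincubation with compounds; 15-min fluorescence change normalized to controls and Hill-fitted.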
# [5] = Confirmatory screen NINDS Rhodamine qHTS for Zika virus inhibitors (AID 1347161); note: nearly all actives have a fitted effect of over 60% in size; note: potency is the fitted concentration of half-maximal effect
# Procedure, shortened: as §1
# [6] = test system: Zika virus NS2B-NS3 protease (linked); assay: 384 well plate NINDS AMC confirmatory qHTS for Zika virus inhibitors (AID 1347163); note: nearly all actives have a fitted effect of over 50% in size; note: potency is the fitted concentration of half-maximal effect
# Procedure, shortened: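 Enzyme (5, 30 or 60 nM final) first met test compounds for ~15 min. The AMC-tagged peptide Ac-VKTGKR-AMC followed at 30 microM. Fluorescence was then recorded at 25 min and scaled against no-enzyme and no-inhibitor wells.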
# [7] = test system: Zika virus NS2B-NS3 protease (linked construct); assay: 384 well plate NINDS Rhodamine confirmatory qHTS for Zika virus inhibitors (AID 1347164);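 note: fluorescence from protease cleavage of Ac-LKRR-rhodamine 110 substrate; nearly all actives have a fitted effect of over 65% in size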; note: potency is the fitted concentration of half-maximal effect
# Procedure, shortened: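 Linked protease at a final 5 nM, 30 nM or 60 nM was preincubated ~15 min with compounds, then given 10 microM Ac-LKRR-Rhodamine 110. Fluorescence (ex 485/em 538 nm) after 25 min in the dark at room temperature.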
# [8] = Vero cells viability qHTS for Zika virus inhibitors (AID 1347167)
# Procedure, shortened: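 To flag cytotoxic protease inhibitors, viability is measured by ATP-dependent luminescence (CellTiter Glo) after cells attached overnight receive compound for 24 to 48 hours in DMEM with 4% FBS.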
# [9] = test system: Zika virus NS2B-NS3 protease (unlinked complex); assay: Confirmatory screen GU AMC qHTS for Zika virus inhibitors (AID 1347153);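 note: enzyme at 25 nM with substrate at 10 µM below its Km of 18.3 µM; potency is the fitted concentration of half-maximal effect; nearly all actives have a fitted effect of over 70% in size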
# Procedure, shortened: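 Compounds were preincubated 15 min at room temperature with 25 nM noncovalent NS2B-NS3 protease at pH 8.0; AMC substrate added at 10 microM and 15-min fluorescence gain (340/450 nm) converted to percent inhibition, fitted 4-parameter.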
smiles,measurement,setting,value
COc1cnc(-c2ccc(Cn3c(CC(C)(C)C(=O)O)c(SC(C)(C)C)c4cc(OC[C@@H]5Cc6ccccc6N5C(C)=O)ccc43)cc2)nc1,Potency,[1],1.53 µM (active)
same,Potency,[2],10 µM (active)
same,Potency,[3],3.98 µM (active)
same,Potency,[4],3.16 µM (active)
same,Potency,[5],2.43 µM (active)
same,Potency,[6],0.631 µM (active)
same,Potency,[7],1.78 µM (active)
same,outcome,[8],inactive
Cc1ccccc1-n1nc(-c2c(-c3ccc(F)cc3)nn3c2NC[C@@H](CO)C3)ccc1=O,Potency,[1],inactive
same,Potency,[3],inactive
same,Potency,[5],inactive
O=C(/C=C/c1ccccc1)OC[C@H]1O[C@@H](OC(=O)c2cc(O)c(O)c(O)c2)[C@H](O)[C@@H](O)[C@@H]1O,Potency,[1],2.15 µM (active)
same,Potency,[3],3.98 µM (active)
same,Potency,[4],inactive
same,Potency,[5],3.41 µM (active)
CCC(C)/C=C(C)/C=C/C1=CC2=CC(=O)C(C)(O)C(OC(C)=O)C2CO1 (centres undefined),Potency,[1],30.6 µM (active)
same,Potency,[3],14.1 µM (active)
same,Potency,[4],inactive
same,Potency,[5],34.3 µM (active)
C/C(=C\CC/C(C)=C/CC[C@]1(C)CCc2cc(O)cc(C)c2O1)CC/C=C(\C)C(=O)O,Potency,[1],3.83 µM (active)
same,Potency,[2],inactive
same,Potency,[3],8.91 µM (active)
same,Potency,[4],2.2 µM (active)
same,Potency,[5],1.92 µM (active)
same,Potency,[6],5.01 µM (active)
same,Potency,[7],2.51 µM (active)
same,outcome,[8],inactive
C/C=C/C=C/C=C/C(=O)O[C@@H]1[C@@H](OC)C2=C(C(=O)N(C(CCC(=O)O)C(=O)O)C2)[C@@]2(C)CCCC(C)(C)[C@H]12 (some centres undefined),Potency,[9],9.61 µM (active)
same,Potency,[1],4.82 µM (active)
same,Potency,[2],inactive
same,Potency,[3],4.47 µM (active)
same,Potency,[5],2.71 µM (active)
same,Potency,[6],2.24 µM (active)
same,Potency,[7],15.8 µM (active)
same,outcome,[8],inactive
O=C(O)CC1CCC(c2ccc(-c3ccc(Nc4ccc(C(F)(F)F)nc4)cn3)cc2)CC1 (centres undefined),Potency,[9],44.1 µM (active)
same,Potency,[1],4.41 µM (active)
same,Potency,[3],6.31 µM (active)
same,Potency,[4],10 µM (active)
same,Potency,[5],4.41 µM (active)
same,Potency,[7],inactive
same,outcome,[8],inactive
O=C(Nc1ccccc1)Nc1ccc(-c2ccc(C(=O)C3CCCC3C(=O)O)cc2)cc1 (centres undefined),Potency,[9],35 µM (active)
same,Potency,[1],4.94 µM (active)
same,Potency,[3],5.01 µM (active)
same,Potency,[4],3.55 µM (active)
same,Potency,[5],3.93 µM (active)
same,Potency,[6],inactive
same,Potency,[7],11.2 µM (active)
same,outcome,[8],inactive
CC(C)CC(c1c(O)c(C=O)c(O)c(C=O)c1O)C1CCC(C)(O)C2CC(C(C)(C)O)CCC12C (centres undefined),Potency,[6],50.1 µM (active)
CCCNCCOc1ccc(NC(=O)c2c[nH]c3c2C(=O)CCC3)cc1F,Potency,[3],inactive
C[C@@H]1O[C@@H](O[C@@H]2[C@@H](O)[C@H](O[C@H]3[C@H](O[C@H]4CC[C@@]5(C)C(CC[C@]6(C)C5CC=C5[C@@H]7CC(C)(C)CC[C@]7(C(=O)O[C@@H]7O[C@H](CO)[C@@H](O)[C@H](O)[C@H]7O)CC[C@]56C)C4(C)C)O[C@H](C(=O)O)[C@@H](O)[C@@H]3O)OC[C@H]2O)[C@H](O)[C@H](O)[C@H]1O (some centres undefined),Potency,[3],inactive
same,Potency,[4],inactive
COc1cc(C2OCC3(O)C(c4ccc(O[C@@H]5O[C@H](CO)[C@@H](O)[C@H](O)[C@H]5O)c(OC)c4)OCC23O)ccc1O (some centres undefined),Potency,[3],inactive
CC1(C)CC[C@]2(C(=O)O[C@@H]3O[C@H](CO)[C@@H](O)[C@H](O)[C@H]3O)CC[C@]3(C)C(=CCC4[C@@]5(C)CC[C@H](O[C@@H]6O[C@H](C(=O)O)[C@@H](O[C@@H]7O[C@H](CO)[C@@H](O)[C@H](O)[C@H]7O)[C@H](O)[C@H]6O[C@@H]6O[C@H](CO)[C@@H](O)[C@H](O)[C@H]6O)C(C)(C)C5CC[C@]43C)C2C1 (some centres undefined),Potency,[3],inactive
COc1cc(Cc2cnc(N)nc2N)c(C(C)C)cc1OC,Potency,[3],inactive
Cc1cc(-n2c(=O)[nH]c(=O)n(C)c2=O)ccc1Oc1ccc(SC(F)(F)F)cc1,Potency,[3],15.8 µM (active)
Cc1occc1C(=O)n1ccnc1,Potency,[3],inactive
CC(=O)/C=C/[C@H]1[C@](C)(O)[C@@H](O)[C@H](O)C2C(C)(C)CCC[C@@]21C (some centres undefined),Potency,[3],inactive
same,Potency,[4],inactive
CC(C)(O)/C=C/C(=O)[C@](C)(O)[C@H]1[C@H](O)C[C@@]2(C)[C@@H]3CC=C4[C@@H](C=C(O[C@@H]5O[C@H](CO)[C@@H](O)[C@H](O)[C@H]5O)C(=O)C4(C)C)[C@]3(C)C(=O)C[C@]12C,Potency,[3],inactive
same,Potency,[4],inactive
CN1CCN(C2=Nc3ccccc3Nc3ccc(O)cc32)CC1,Potency,[3],inactive
C/C=C1/C[N+](C)([O-])C2Cc3c([nH]c4ccccc34)C(=O)CC1C2C(=O)OC (centres undefined),Potency,[3],inactive
C[C@@H]1O[C@@H](O[C@H]2[C@H](O[C@H]3[C@H](O[C@H]4CC[C@@]5(C)C(CC[C@]6(C)C5CC=C5[C@@H]7CC(C)(C)C[C@@H](O)[C@]7(C)CC[C@]56C)[C@@]4(C)CO)O[C@H](C(=O)O)[C@@H](O)[C@@H]3O)O[C@H](CO)[C@H](O)[C@@H]2O)[C@H](O)[C@H](O)[C@H]1O (some centres undefined),Potency,[3],inactive
OCC1OC(Oc2cc(O)cc(/C=C/c3ccc(OC4OC(CO)C(O)C(O)C4O)cc3O)c2)C(O)C(O)C1O (centres undefined),Potency,[3],inactive
same,Potency,[4],inactive
Cc1sc(C)c(C(=O)NC2(c3ccc(C(=O)O)cc3)CC2)c1Cc1ccc(C(F)(F)F)cc1,Potency,[3],17.8 µM (active)
O=C(/C=C/c1ccc(O)cc1)OCC1OC(O)C(OC2OC(CO)C(O)C(O)C2O)C(O)C1O (centres undefined),Potency,[3],inactive
same,Potency,[4],inactive
Cc1c(Cc2ccc3ccccc3n2)c2cc(F)ccc2n1CC(=O)O,Potency,[3],35.5 µM (active)
C/C=C/C=C/C(O)=C1/C(=O)[C@]2(C)C3/C(=C(O)/C=C/C=C/C)C(=O)C4(C)C1[C@]1(C)O[C@@]4(O)[C@@]3(C)O[C@@]12O,Potency,[3],inactive
same,Potency,[4],inactive
CC(C)=C1CC2C(CCC2(C)O)C(C)(O)CC1=O (centres undefined),Potency,[3],inactive
COc1ccc(C2OCC3C(c4cc(OC)c5c(c4)OCO5)OCC23)cc1OC (centres undefined),Potency,[3],inactive
same,Potency,[4],inactive
COc1cnc(-n2cnc(C)n2)c2[nH]cc(C(=O)C(=O)N3CCN(C(=O)c4ccccc4)CC3)c12,Potency,[3],inactive
same,Potency,[4],inactive
